Active and inactive are the calls of the source. No rule for the calls is given here.
Test system: not listed separately
Test: EMT-state selective cytotoxicity in co-culture – imaging, PC-3E GFP, TEM4-18 mCherry, primary screen (AID 1345086);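 also: cells exposed to compound for 72 h before imaging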
Settings: PC-3E GFP / TEM4-18 mCherry co-culture, imaging cell counts; measured here: mesenchymal TEM4-18 mCherry cell survival; at 1 µM

SMILES | normalised cell number
CC1[C@H](C)OC(=O)CC(O)CC(O)CC(O)CCC(O)C(O)C[C@]2(O)CC(O)C(C(=O)O)C(CC(OC3O[C@H](C)[C@@H](O)[C@H](N)[C@@H]3O)/C=C/C=C/C=C/C=C/CC/C=C/C=C/[C@H](C)[C@H]1O)O2 (some centres undefined) | 1.25
C[N+](C)(C)CC(=O)[O-] | 1.39
COc1cc2c(cc1OC)[C@@H]1C(=O)c3ccc4c(c3O[C@@H]1CO2)CC(C(C)C)O4 (some centres undefined) | 0.64
C#CC1(O)CCC2C3CCC4=CC(=O)CCC4(C)C3CCC21C (centres undefined) | 0.93
CCC(=O)O[C@H]1CCC2C3CCC4=CC(=O)CC[C@]4(C)C3CC[C@@]21C (some centres undefined) | 1.48
C[C@@H]1CC[C@@]2(OC1)OC1C(O)C3C4CC[C@H]5C[C@H](O[C@@H]6O[C@H](CO)[C@H](O[C@@H]7O[C@H](CO)[C@@H](O)[C@H](O[C@@H]8OC[C@@H](O)[C@H](O)[C@H]8O)[C@H]7O[C@@H]7O[C@H](CO)[C@H](O)[C@H](O[C@@H]8O[C@H](CO)[C@@H](O)[C@H](O)[C@H]8O)[C@H]7O)[C@H](O)[C@H]6O)[C@H](O)C[C@]5(C)C4CC[C@]3(C)C1[C@@H]2C (some centres undefined) | 0.76
CCN1C[C@@]2(COC)C3[C@@H](OC)[C@H]4[C@@H]1[C@]3(C(OC)C[C@H]2O)C1C[C@@]2(O)[C@H](OC(=O)c3ccccc3)C1[C@]4(OC(C)=O)[C@@H](O)[C@@H]2OC (some centres undefined) | 1.07
CC(=O)O[C@@H]1CC2C(C)(C)C(=O)C=C[C@]2(C)C2CC[C@]3(C)C(=CC(=O)O[C@H]3c3ccoc3)[C@@]21C (some centres undefined) | 0.99
CC(=O)OC1CC[C@@]2(C)C(CCC3C2CC[C@]2(C)C(C4=CC(=O)OC4)C(OC(C)=O)CC32O)C1 (some centres undefined) | 0.03
C[C@@H]1CC(Cl)CC[C@H]1C(=O)OC(C)(C)C (some centres undefined) | 1.12
O=C1C=CC(=O)c2ccccc21 | 1.02
C=CCN1CC[C@]23c4c5ccc(O)c4OC2C(=O)CC[C@@]3(O)[C@H]1C5 (some centres undefined) | 1.19
CC1=CC(=O)c2c(O)cccc2C1=O | 0.01
CC1OC(=O)[C@@H](C(C)C)NC(=O)C(C(C)C)OC(=O)[C@H](C(C)C)NC(=O)C(C)OC(=O)[C@@H](C(C)C)NC(=O)C(C(C)C)OC(=O)[C@H](C(C)C)NC(=O)C(C)OC(=O)[C@@H](C(C)C)NC(=O)C(C(C)C)OC(=O)[C@H](C(C)C)NC1=O (some centres undefined) | 0.29
C=C1CC2C(CC[C@]3(C)C(=O)CCC23)[C@@]2(C)C=CC(=O)C=C12 (some centres undefined) | 1.17
C=C(C)C1Cc2c(ccc3c(=O)c4c(oc23)COc2cc(OC)c(OC)cc2-4)O1 (centres undefined) | 0.86
O=C(NC(=O)c1c(F)cccc1F)Nc1ccc(Cl)cc1 | 0.99
CC(=O)O[C@H]1C(=O)[C@@]2(C)C([C@H](OC(=O)c3ccccc3)[C@]3(O)C[C@H](O)C(C)=C1C3(C)C)[C@]1(OC(C)=O)CO[C@@H]1C[C@@H]2O (some centres undefined) | 0.9
CC(CO)NC(=O)C1C=C2c3cccc4[nH]cc(c34)C[C@H]2N(C)C1 (some centres undefined) | 0.88
C[C@]12CCC(=O)C=C1C=CC1C2CC[C@@]2(C)C1CC[C@@]2(O)CCC(=O)O (some centres undefined) | 1.17
O=c1c(O)c(-c2ccc(O)c(O)c2)oc2c(O)c(O)cc(O)c12 | 0.91
CC[C@@]1(O)C[C@H](O[C@H]2C[C@H](N(C)C)[C@H](O)[C@H](C)O2)c2c(cc3c(c2O)C(=O)c2c(O)ccc(O)c2C3=O)[C@H]1C(=O)OC | 0.9
N#CC(O[C@@H]1O[C@H](CO[C@@H]2O[C@H](CO)[C@@H](O)[C@H](O)[C@H]2O)[C@@H](O)[C@H](O)[C@H]1O)c1ccccc1 (some centres undefined) | 0.94
CN(CCC(N)CC(=O)N[C@H]1C=CC(n2ccc(N)nc2=O)O[C@@H]1C(=O)O)C(=N)N (some centres undefined) | 0.93
Nc1ncn[nH]1 | 1.07
CN1C2C[C@H](OC(=O)[C@H](CO)c3ccccc3)C[C@H]1[C@@H](O)C2 | 1.03
Oc1ccc2c3c1OC1[C@@H](O)CC[C@@]4(O)[C@@H](C2)N(CC2CCC2)CC[C@]314 (some centres undefined) | 0.97
C=C[C@H]1CN2CC[C@H]1C[C@@H]2[C@H](O)c1ccnc2ccccc12 | 1.1

Test system: Aerobactin synthetase IucA (Klebsiella pneumoniae hvKP1)
Test: IucA enzyme inhibition, primary screen, biochemical, Spectrum library (AID 1346200);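 also: 100% = wells without compound and 0% = wells lacking enzyme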
Settings: malachite green pyrophosphate, A620, at 8 µM, stronger effect = lower value

SMILES | activity remaining
O=C1CC[C@@]2(O)[C@H]3Cc4ccc(O)c5c4C2(CCN3CC2CC2)[C@H]1O5 | 104% (inactive)
C=C[C@H]1CN2CC[C@H]1C[C@@H]2[C@@H](OC(=O)OCC)c1ccnc2ccc(OC)cc12 | 98.2% (inactive)
CC1(C)C(=O)C=C[C@@]2(C)C1=C(O)C(=O)[C@]1(C)C2CC[C@@]2(C)[C@H](c3ccoc3)C[C@H]3O[C@]321 (some centres undefined) | 116% (inactive)
COc1cccc([C@]2(O)CCCC[C@H]2CN(C)C)c1 | 98.7% (inactive)
CC1CC[C@]2(NC1)O[C@H]1CC3C4CC[C@H]5C[C@@H](O)CC[C@]5(C)C4CC[C@]3(C)[C@H]1[C@@H]2C (some centres undefined) | 96.8% (inactive)
CC(=O)O[C@H]1C[C@@H](OC(C)=O)C(C)(C)C2C[C@@H](OC(C)=O)[C@]3(C)C(CC[C@@]4(C)[C@H](c5ccoc5)C(=O)[C@H]5O[C@]543)[C@]21C (some centres undefined) | 109% (inactive)
NC1C[C@H]1c1ccccc1 (some centres undefined) | 123% (inactive)
CC1(C)C(=O)C=C[C@@]2(C)C1C[C@@H](O)[C@]1(C)C2CC[C@@]2(C)[C@H](c3ccoc3)OC(=O)[C@H]3O[C@]321 (some centres undefined) | 88.4% (inactive)
COC[C@]12CN(C=O)C3[C@@H]4[C@H](OC)C1[C@]3(C1CC3(O)C(OC)C(O)C4(OC(C)=O)C1C3OC(=O)c1ccccc1)[C@@H](OC)C[C@H]2O (some centres undefined) | 118% (inactive)
CNC(C)[C@H](O)c1ccccc1 (some centres undefined) | 87.2% (inactive)
C[C@@H]1O[C@@H](O[C@H]2C[C@@H](O)[C@]3(CO)C4C(CC[C@]3(O)C2)[C@@]2(O)CC[C@H](C3=CC(=O)OC3)[C@@]2(C)C[C@H]4O)[C@H](O)[C@H](O)[C@H]1O (some centres undefined) | 122% (inactive)
CC(C)C[C@@H](CN)CC(=O)O | 121% (inactive)
CC1[C@H](C)OC(=O)CC(O)CC(O)CC(O)CCC(O)C(O)C[C@]2(O)CC(O)C(C(=O)O)C(CC(OC3O[C@H](C)[C@@H](O)[C@H](N)[C@@H]3O)/C=C/C=C/C=C/C=C/CC/C=C/C=C/[C@H](C)[C@H]1O)O2 (some centres undefined) | 89.3% (inactive)
C[N+](C)(C)CC(=O)[O-] | 124% (inactive)
COc1cc2c(cc1OC)[C@@H]1C(=O)c3ccc4c(c3O[C@@H]1CO2)CC(C(C)C)O4 (some centres undefined) | 114% (inactive)
C#CC1(O)CCC2C3CCC4=CC(=O)CCC4(C)C3CCC21C (centres undefined) | 112% (inactive)
CCC(=O)O[C@H]1CCC2C3CCC4=CC(=O)CC[C@]4(C)C3CC[C@@]21C (some centres undefined) | 108% (inactive)
C[C@@H]1CC[C@@]2(OC1)OC1C(O)C3C4CC[C@H]5C[C@H](O[C@@H]6O[C@H](CO)[C@H](O[C@@H]7O[C@H](CO)[C@@H](O)[C@H](O[C@@H]8OC[C@@H](O)[C@H](O)[C@H]8O)[C@H]7O[C@@H]7O[C@H](CO)[C@H](O)[C@H](O[C@@H]8O[C@H](CO)[C@@H](O)[C@H](O)[C@H]8O)[C@H]7O)[C@H](O)[C@H]6O)[C@H](O)C[C@]5(C)C4CC[C@]3(C)C1[C@@H]2C (some centres undefined) | 111% (inactive)

SMILES | activity remaining
CCN1C[C@@]2(COC)C3[C@@H](OC)[C@H]4[C@@H]1[C@]3(C(OC)C[C@H]2O)C1C[C@@]2(O)[C@H](OC(=O)c3ccccc3)C1[C@]4(OC(C)=O)[C@@H](O)[C@@H]2OC (some centres undefined) | 113% (inactive)
CC(=O)O[C@@H]1CC2C(C)(C)C(=O)C=C[C@]2(C)C2CC[C@]3(C)C(=CC(=O)O[C@H]3c3ccoc3)[C@@]21C (some centres undefined) | 123% (inactive)
CC(=O)OC1CC[C@@]2(C)C(CCC3C2CC[C@]2(C)C(C4=CC(=O)OC4)C(OC(C)=O)CC32O)C1 (some centres undefined) | 109% (inactive)
C[C@@H]1CC(Cl)CC[C@H]1C(=O)OC(C)(C)C (some centres undefined) | 119% (inactive)
O=C1C=CC(=O)c2ccccc21 | 105% (inactive)
C=CCN1CC[C@]23c4c5ccc(O)c4OC2C(=O)CC[C@@]3(O)[C@H]1C5 (some centres undefined) | 92.9% (inactive)
CC1=CC(=O)c2c(O)cccc2C1=O | 112% (inactive)
CC1OC(=O)[C@@H](C(C)C)NC(=O)C(C(C)C)OC(=O)[C@H](C(C)C)NC(=O)C(C)OC(=O)[C@@H](C(C)C)NC(=O)C(C(C)C)OC(=O)[C@H](C(C)C)NC(=O)C(C)OC(=O)[C@@H](C(C)C)NC(=O)C(C(C)C)OC(=O)[C@H](C(C)C)NC1=O (some centres undefined) | 122% (inactive)
C=C1CC2C(CC[C@]3(C)C(=O)CCC23)[C@@]2(C)C=CC(=O)C=C12 (some centres undefined) | 121% (inactive)
C=C(C)C1Cc2c(ccc3c(=O)c4c(oc23)COc2cc(OC)c(OC)cc2-4)O1 (centres undefined) | 126% (inactive)
O=C(NC(=O)c1c(F)cccc1F)Nc1ccc(Cl)cc1 | 122% (inactive)
CC(=O)O[C@H]1C(=O)[C@@]2(C)C([C@H](OC(=O)c3ccccc3)[C@]3(O)C[C@H](O)C(C)=C1C3(C)C)[C@]1(OC(C)=O)CO[C@@H]1C[C@@H]2O (some centres undefined) | 96.8% (inactive)
CC(CO)NC(=O)C1C=C2c3cccc4[nH]cc(c34)C[C@H]2N(C)C1 (some centres undefined) | 98.2% (inactive)
C[C@]12CCC(=O)C=C1C=CC1C2CC[C@@]2(C)C1CC[C@@]2(O)CCC(=O)O (some centres undefined) | 110% (inactive)
O=c1c(O)c(-c2ccc(O)c(O)c2)oc2c(O)c(O)cc(O)c12 | 118% (inactive)
CC[C@@]1(O)C[C@H](O[C@H]2C[C@H](N(C)C)[C@H](O)[C@H](C)O2)c2c(cc3c(c2O)C(=O)c2c(O)ccc(O)c2C3=O)[C@H]1C(=O)OC | 96.8% (inactive)
N#CC(O[C@@H]1O[C@H](CO[C@@H]2O[C@H](CO)[C@@H](O)[C@H](O)[C@H]2O)[C@@H](O)[C@H](O)[C@H]1O)c1ccccc1 (some centres undefined) | 123% (inactive)
CN(CCC(N)CC(=O)N[C@H]1C=CC(n2ccc(N)nc2=O)O[C@@H]1C(=O)O)C(=N)N (some centres undefined) | 109% (inactive)

From PubChem BioAssay
